Assay results: PubChem BioAssay (NCATS)
Records with an inconclusive call do not appear. The source made the active and inactive calls. Calls come from the whole dose curve; as a rule, active = well fitted inhibition curve with a large enough effect; inconclusive = small, poorly fitted or top-dose-only effect; inactive = no such curve, though single readings can be large or run the other way.

test system: Zika virus NS2B-NS3 protease (linked construct); test: Primary screen NINDS Rhodamine qHTS for Zika virus inhibitors (AID 1347160); details: purified NS2B-NS3 protease, Rhodamine110 substrate fluorescence; series mostly up to 57.1 µM; activity change, negative = inhibition: at the top concentration; note: nearly all actives have a fitted effect of over 55% in size
Procedure, shortened: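 Each compound, titrated, sat 15 min with 25 nM linked protease before 1.5 microM Rhodamine110 substrate went in. Fluorescence gain over the next 15 min, in pH 8.0 Tris with Tween 20, gave Hill-fitted curves.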
% is set by controls: 0 for no effect and ±100 for the full control effect; potency is the fitted concentration of half-maximal effect.

SMILES | activity change, negative = inhibition | Potency | outcome
C=C1C(OC(=O)/C(C)=C\C)[C@@]23CCC4[C@@](C)(CCC[C@@]4(C)C(=O)O)C2CC[C@H]1C3OC(C)=O (stereo not given in full) | -11.9% [at 33.1 µM] (inactive) |  | 
C=C(C(=O)O)C1CCC2(C)CCC(O)C(=C)C2C1 (stereo not given) |  | 8.91 µM (active) | 
Cc1noc(=O)c2ccc(NC(=O)C(O)(CC(C)(C)c3cccc4c3OCC4)C(F)(F)F)cc12 (stereo not given) | 7.46% (inactive) |  | 
C/C=C1\[C@H](O[C@@H]2O[C@H](CO)[C@@H](O)[C@H](O)[C@H]2O)OC=C2C(=O)OCCc3ccc(O)c(c3)Oc3ccc(cc3)CCOC(=O)C[C@H]21 | -8.75% [at 15.1 µM] (inactive) |  | 
C=C1CCC2C(C)(C)CCC[C@]2(C)[C@H]1C/C=C(\CO)C(=O)C(=O)O (stereo not given in full) | -8.84% [at 33.1 µM] (inactive) |  | 
O=S(=O)(Nc1ccccn1)c1ccc(N=Cc2c(O)[nH]c3ccc4ncsc4c23)cc1 | 12% [at 10.7 µM] (inactive) |  | 
CC(C)c1ccc2c(c1)C(=O)CC1[C@@](C)(C(=O)O)CCC[C@]21C (stereo not given in full) |  |  | inactive [at 33.1 µM]
COc1ccc(/C=C/C(=O)O[C@@H]2[C@@H](O)[C@H](C)O[C@@H](O[C@H]3[C@@H]4C=CO[C@@H](O[C@H]5O[C@@H](CO)[C@H](O)[C@@H](O)[C@@H]5O)[C@@H]4[C@@]4(CO)O[C@@H]34)[C@@H]2OC(C)=O)cc1 | -7.47% [at 15.1 µM] (inactive) |  | 
C=C1CCC2C(C)(C(=O)O)CCCC2(C)C1CC/C(=C\CO)CO (stereo not given) |  |  | inactive [at 33.1 µM]
Cc1cccc(/C=N/Nc2cc(N3CCOCC3)n3nc(-c4ccncc4)cc3n2)c1 | -2.84% (inactive) |  | 
CCCCOC(=O)NC(=O)C1c2ccccc2Oc2ccccc21 | -9.32% (inactive) |  | 
CCOCc1cc(OC)c(-c2ccc(C[C@H](NC(=O)c3c(F)cccc3F)C(=O)O)cc2)c(OC)c1 | 11% (inactive) |  | 
CC1=C(C)C(=O)OC(C(C)C2CCC3C4C5OC5C5(O)CC(OC6OC(CO)C(OC7OC(C)C(O)C(O)C7O)C(O)C6O)CC(O)C5(C)C4CCC23C)C1 (stereo not given) | 17.2% [at 15.1 µM] (inactive) |  | 
O=C(/C=C\n1cnc(-c2cc(C(F)(F)F)cc(C(F)(F)F)c2)n1)N1CC(F)(F)C1 | 7.45% (inactive) |  | 
O=C(O)C1CN(Cc2ccc(-c3nc4cc(Cc5ccccc5F)ccc4s3)c(F)c2)C1 | -8.39% [at 10.7 µM] (inactive) |  | 
CN1c2ccccc2C(=O)N2CCC3c4ccccc4NC3C21 (stereo not given) |  |  | inactive [at 33.1 µM]
COc1ccc(/C=C/C(=O)O[C@H]2[C@H](O[C@H]3[C@@H]4C=CO[C@@H](O[C@@H]5O[C@H](CO)[C@@H](O)[C@H](O)[C@H]5O)[C@@H]4[C@@]4(CO)O[C@@H]34)O[C@@H](C)[C@H](O)[C@H]2OC(C)=O)cc1 | 24.7% [at 15.1 µM] (inactive) |  | 
CC1(C)CCC[C@@]2(C)C1[C@H](OC(=O)/C=C/C=C/C(=O)O)C=C1COC(=O)[C@@]12O (stereo not given in full) | -1.9% [at 33.1 µM] (inactive) |  | 
Cc1csc(NC(=O)c2ccc(COc3cccc(Cl)c3)o2)n1 | 79.3% (inactive) |  | 
CC(C)=C/C=C\[C@H](C)[C@H]1CC[C@]2(C)C[C@@H]3C(C)=CC(=O)C3/C(CO)=C\C[C@@H]12 (stereo not given in full) | -14% [at 33.1 µM] (inactive) |  | 

SMILES | activity change, negative = inhibition | Potency | outcome
COC(=O)c1ccnc(-c2cc(C(=O)NCCc3ccccc3)ccn2)c1 | 11.5% (inactive) |  | 
CC(=O)SCC(=O)c1ccc(NS(=O)(=O)c2ccc(OCCCN(C)C)cc2)nc1 | -12.1% (inactive) |  | 
CC1=C(CCC(C)O[C@@H]2O[C@H](CO)[C@@H](O)[C@H](O)[C@H]2O)C(C)(C)CCC1=O (stereo not given in full) | -21.5% [at 33.1 µM] (inactive) |  | 
CC(C)(O)c1ccc2c(c1)C(O)C[C@H]1[C@](C)(C(=O)O)CCC[C@]21C (stereo not given in full) | -21.5% [at 33.1 µM] (inactive) |  | 
CC1(C)CC(=O)C2=C(C1)NC(=S)NC2c1cccc(O)c1 (stereo not given) |  |  | inactive
O=C(/C=C/c1ccc(O)cc1)N[C@@H](Cc1ccc(O)cc1)C(=O)O |  |  | inactive [at 33.1 µM]
N[C@@]1(C(=O)O)CC[C@H]2[C@H](C(=O)O)[C@H]21 |  |  | inactive
CC(C)=CCC/C(C)=C/CO[C@@H]1O[C@H](CO)[C@@H](OC(=O)/C=C/c2ccc(O)cc2)[C@H](O[C@@H]2O[C@@H](C)[C@H](O)[C@@H](O)[C@H]2O)[C@H]1O | -5.05% [at 15.1 µM] (inactive) |  | 
C/C1=C\CC[C@]2(C)O[C@@H]2[C@H](O)[C@H](C(C)C)[C@H](OC(=O)/C=C/c2ccccc2)C1 | 8.73% [at 33.1 µM] (inactive) |  | 
CCn1cc(NC(=S)Nc2cc(Cl)ccc2OC)c(C(N)=O)n1 |  |  | inactive
C=CC1(C)C=C2C(=O)OC(=O)C3=C(CCCC3(C)C)C2(O)CC1 (stereo not given) |  |  | inactive [at 33.1 µM]
O=C(c1ccc2nccnc2c1)N1CCCCC1 |  |  | inactive
CC1=CC(=O)[C@]2(O[C@@H]3O[C@@H](C)[C@H](O)[C@@H](O)[C@H]3OC(=O)/C=C/c3ccccc3)C=CO[C@@H](O[C@@H]3O[C@H](CO)[C@@H](O)[C@H](O)[C@H]3O)[C@H]12 | -26.5% [at 15.1 µM] (inactive) |  | 
CN(C)C/C=C/C(=O)Nc1cccc(C(=O)Nc2cccc(Nc3ncc(Cl)c(-c4c[nH]c5ccccc45)n3)c2)c1 | 35.4% (inactive) |  | 
C/C1=C\CCC2=C[C@@H](OC2=O)c2c(C)coc2C1 | -7.98% (inactive) |  | 
Nc1ncnc2c1nc(N)n2[C@@H]1O[C@H](CO)[C@@H](O)[C@H]1O | 22.2% (inactive) |  | 
Cc1cc(C)cc(C(=O)NOCCCCCC(=O)NO)c1 | 19.1% (inactive) |  | 
COc1cc(C(=O)NC2CCN(C)CC2)c(F)cc1Nc1ncc2c(n1)N(C1CCCC1)CC(F)(F)C(=O)N2C | 12.8% (inactive) |  | 
Cc1cc(-c2cc(O)ccc2Cl)cc2nnc(Nc3ccc(OCCN4CCCC4)cc3)nc12 | 40.2% (inactive) |  | 
CC1=C2C3OC(=O)C(C)C3(O)CCC2(C)CCC1O (stereo not given) | -44.3% (inactive) |  | 
